Results on 20 compounds are retold here after PubChem BioAssay AID1974 (The Scripps Research Institute Molecular Screening Center, 2009).

The whole screen tested about 300,000 compounds, of which about 3,200 (1.1%) were called active. The sample holds actives, similar compounds and a random draw of the others, so the mix is not that of the screen. A number with no mark means an inactive call.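 How the source made its calls: active means inhibition above the campaign mean inhibition plus 3 SD (cut at about 35% in these data); inactive means the rest.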

For the assay, the target named is Glutathione S-transferase omega-1 (Homo sapiens) (UniProt P78417). Nature of the assay: inhibitors of recombinant GSTO1, primary screen, counter-screen for RBBP9 inhibitor project, biochemical, fluorescence polarization (AID 1974).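 Further: 0% = GSTO1-1 with DMSO and 100% = wells lacking GSTO1-1 enzyme.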 Particulars: recombinant GSTO1, activity-based probe fluorescence polarization; at 5.96 µM; hits give high values.
Glutathione S-transferase omega-1 (Homo sapiens), sequence (P78417 whole entry, looked up): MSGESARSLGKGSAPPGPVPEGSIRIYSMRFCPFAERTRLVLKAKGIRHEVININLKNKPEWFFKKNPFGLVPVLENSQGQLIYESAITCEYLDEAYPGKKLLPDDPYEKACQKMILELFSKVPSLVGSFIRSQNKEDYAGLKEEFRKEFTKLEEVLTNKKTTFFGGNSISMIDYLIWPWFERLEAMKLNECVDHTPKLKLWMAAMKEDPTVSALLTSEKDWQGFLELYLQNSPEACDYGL
In general, inhibition refers to the relative decrease from the control value, in per cent. Turning to `COc1cccc(N2C(=O)NC(=O)/C(=C\c3cn(C)c4ccccc34)C2=O)c1`, the inhibition is -0.1%. The same measure for `O=C1NC(=O)N(c2ccccc2)C(=O)/C1=C/c1ccc([N+](=O)[O-])s1`: 38.7% (active); for `CC(=O)Nc1ccccc1C(=O)OCC(=O)c1cccc2ccccc12`: -2.14%. With `CCN(CC)CCOC(=O)c1cc2cc(COC)ccc2o1`, the inhibition is 0.13%. `CCOC(=O)c1c(N)n(CCN2CCOCC2)c2nc3ccccc3nc12`: the inhibition was -0.71%.

On to `O=C(O)COc1ccccc1/C=C1\C(=O)NC(=O)N(CCC2=CCCCC2)C1=O`, for which the inhibition is 41.1% (active).

As to `CCN1c2nc3c(C)cccn3c(=O)c2CC2(C(=O)N(C)C(=O)N(C)C2=O)C1C` (stereo not given), the inhibition was -4.29%.

In the case of `CCOC(=O)c1c(N)n(Cc2ccccc2)c2nc3ccccc3nc12`, the inhibition is 77.2% (active). Regarding `Cc1ccc(-n2c(-c3ccc([N+](=O)[O-])cc3)nc3ccccc3c2=O)cc1`, the inhibition is 5.91%. As for `COc1cc(Cn2c(N)c(C(=O)NCc3ccco3)c3nc4ccccc4nc32)cc(OC)c1OC`, the inhibition is -1.75%. For the compound `CCNc1nc2[nH]c(=O)c3c(c2s1)OC(N)=C(C#N)C3c1cccs1` (stereo not given), the inhibition was 40.5% (active). Take `O=C1NC(=O)N(Cc2ccco2)C(=O)/C1=C\c1cccn1CCOc1ccccc1`: the inhibition was 18.6%. `Cc1cccc(N2C(=O)NC(=O)/C(=C\c3cnn(-c4ccccc4)c3)C2=O)c1`: the inhibition is -2.05%. Take `Cc1cc(C)cc(NC(=S)NC2CC3CCCC(C2)N3Cc2cccs2)c1` (stereo not given): the inhibition is 0.82%. Regarding `N#CC1=C(N)Oc2c(c(=O)oc3ccccc23)C1c1ccccc1OC(=O)c1cccs1` (stereo not given), the inhibition was -8.89%. With `O=C1NC(=O)N(CCc2ccc(F)cc2)C(=O)/C1=C/C=C/c1ccccc1`, the inhibition was -7.53%.

On to `COc1cc2nc(N3CCN(C(=O)[C@@H]4CCCO4)CC3)nc(N)c2cc1OC`, for which the inhibition is 3.62%. In the case of `O=c1c2ccccc2nc(/C=C/c2ccco2)n1-c1ccccc1O`, the inhibition is -8.4%. Consider `CCCCCCN=C(CC)c1c(O)n(CCCC)c(=O)[nH]c1=O`, for which the inhibition was -0.65%.

Regarding `Cc1ccc(N2C(=O)NC(=O)C(CCc3ccncc3)(Cc3cccc(Cl)c3Cl)C2=O)cc1` (stereo not given), the inhibition was -2.83%.
